# From PubChem BioAssay (NCATS)
# Inconclusive results are not listed. Where a call stands in place of a potency, no number is given. Active and inactive are the calls of the source. The call rests on the fitted dose curve; in most records, active means well fitted inhibition curve with a large enough effect; inconclusive means small, poorly fitted or top-dose-only effect; inactive means no such curve, though single readings can be large or run the other way.
# How the values were obtained:
# [1] = test system: Zika virus NS2B-NS3 protease (unlinked complex); experiment: Primary screen GU Rhodamine qHTS for Zika virus inhibitors: Unlinked NS2B-NS3 protease assay (AID 1347159); further: nearly all actives have a fitted effect of over 60% in size
# How it was run: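 Compounds, tested up to 114 microM, were incubated for 15 minutes with 25 nM unlinked NS2B-NS3 protease at pH 8.0. Cleavage of 1.5 microM Rhodamine110 substrate was then followed by fluorescence for 15 minutes.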
# [2] = test system: Zika virus NS2B-NS3 protease (linked construct); experiment: Primary screen NINDS Rhodamine qHTS for Zika virus inhibitors (AID 1347160); further: nearly all actives have a fitted effect of over 55% in size
# How it was run: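 Percent inhibition, normalized to uninhibited and enzyme-free controls, is fitted to a 4-parameter Hill equation. Fluorescence change comes from a 15-min cleavage of 1.5 microM bis-peptide Rhodamine110 substrate by 25 nM linked NS2B-NS3 at room temperature.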
# Potency means the concentration at half of the fitted maximal effect.
structure (smiles),measurement,setting,value
COC1C(OC(=O)/C=C/C=C/C=C/C=C/C(=O)O)CCC2(CO2)C1C1(C)OC1CC=C(C)C (stereo unspecified),Potency,[1],8.91 µM (active)
Cc1cc(N2CCOCC2)ccc1Nc1nc(NC2CCCCC2)c2[nH]cnc2n1,Potency,[1],inactive
same,Potency,[2],inactive
Cn1ncc(Cl)c1-c1cc(C(=O)N[C@H](CN)Cc2ccc(F)c(F)c2)oc1Cl,Potency,[1],inactive
same,Potency,[2],inactive
C[C@@H]1O[C@@H](O[C@H]2[C@@H](OC(=O)[C@]34CCC(C)(C)CC3C3=CCC5[C@@]6(C)C[C@H](O)[C@H](O[C@@H]7O[C@H](CO)[C@@H](O)[C@H](O)[C@H]7O[C@@H]7OC[C@@H](O)[C@H](O)[C@H]7O)[C@@](C)(C(=O)O)C6CC[C@@]5(C)[C@]3(C)CC4)OC[C@H](O)[C@@H]2O)[C@H](O)[C@H](O)[C@H]1O[C@@H]1OC[C@@H](O)[C@H](O)[C@H]1O (stereo partly specified),"activity change, negative = inhibition",[1],46.4% [at 19.1 µM] (inactive)
same,"activity change, negative = inhibition",[2],21.4% [at 10.7 µM] (inactive)
CCC(CC)C(=O)OC12C(OC(=O)C(C)C)C(C)C3(O)C(C=C(CO)CC4(O)C(=O)C(C)=CC43)C1C2(C)C (stereo unspecified),Potency,[1],inactive
same,Potency,[2],inactive
COc1ccccc1N1CCN(c2ncnc3n[nH]c(Br)c23)CC1,Potency,[1],inactive
same,Potency,[2],inactive
CCCn1ncc(CN2CCCC(C(=O)c3cccc(OC(C)C)c3)C2)c1C (stereo unspecified),Potency,[1],inactive
same,Potency,[2],inactive
O=C(Nc1ccccc1C(=O)Nc1ccc(CCO)cc1)c1ccc([N+](=O)[O-])cc1,Potency,[1],inactive
same,Potency,[2],inactive
O=C(C(Cc1cccc(C(F)(F)F)c1)NS(=O)(=O)c1cc(F)c2c(c1)CCNC2)N1CCCC1 (stereo unspecified),Potency,[1],inactive
same,Potency,[2],inactive
CN(C)Cc1ccc(-c2cnn3c(-c4cccc(NC(=O)c5cccc(C(F)(F)F)c5)c4)ccnc23)cc1,Potency,[1],inactive
same,Potency,[2],inactive
O=C(NCCCN1CCOCC1)c1cnn2c(-c3ccccc3)cc(-c3ccccc3)nc12,Potency,[1],inactive
same,Potency,[2],inactive
C/C=C/C=C/c1cc2c(C=O)c(O)c(CC=C(C)C)cc2o1,Potency,[1],12.6 µM (active)
same,Potency,[2],17.8 µM (active)
CCC(C)CNCC(=O)N1CCC2SC=CC2C1COc1cccc(C)c1 (stereo unspecified),Potency,[1],inactive
same,Potency,[2],inactive
CN1CCN(C2CCN(C(=O)Nc3cc(Oc4ccc(NC(=O)C5(C(=O)Nc6ccc(F)cc6)CC5)c(F)c4)ccn3)CC2)CC1,Potency,[1],inactive
same,Potency,[2],inactive
CC(C)CC(=O)c1c(O)cc2c(c1O)C(CC(C)C)C1=C(O2)C(C)(C)C(=O)C(C)(C)C1=O (stereo unspecified),Potency,[1],8.91 µM (active)
same,Potency,[2],7.82 µM (active)
N#Cc1cc(-c2ccnc(Nc3ccc(N4CCOCC4)cc3)n2)ccc1OC1CCOCC1,Potency,[1],inactive
same,Potency,[2],inactive
CN(C)S(=O)(=O)c1ccc(NC(=S)N2CCC(C(O)(c3ccccc3)c3ccccc3)CC2)cc1,Potency,[1],inactive
same,Potency,[2],inactive
c1cc(NC2CCNCC2)nc(-c2cnc3ccccn23)c1,Potency,[1],inactive
same,Potency,[2],inactive
OC1CCC(Nc2nc(-c3ccccc3)nc3[nH]ccc23)CC1 (stereo unspecified),Potency,[1],inactive
same,Potency,[2],inactive
N#Cc1ccc2ncnc(NCCc3ccccc3)c2c1,Potency,[1],inactive
same,Potency,[2],inactive
C=C1C(=O)OC2/C=C(\C)CC3C=C(CC/C=C(\C)CCC12)C(=O)O3 (stereo unspecified),Potency,[1],inactive
same,Potency,[2],inactive
Cc1nc2ccc(-n3ncc(C(=O)c4cc5ccccc5[nH]4)c3N)cc2[nH]1,Potency,[1],inactive
same,Potency,[2],inactive
C=CC(=O)N1CCC(Oc2cc3c(Nc4ccc(Cl)c(Cl)c4F)ncnc3cc2OC)CC1,Potency,[1],inactive
same,Potency,[2],inactive
COc1ccc(C2Oc3c(OC)cc(CCCO)cc3C2COC2OC(CO)C(O)C(O)C2O)cc1OC (stereo unspecified),Potency,[1],inactive
same,Potency,[2],inactive
CC(C)=CCCC1(C)/C=C/C(OC(=O)C=C(C)C)C(C)(O)/C=C/C(=O)/C(CO)=C\C1 (stereo unspecified),Potency,[1],inactive
same,Potency,[2],inactive
CC(C)(C)c1ccc(NC(=O)N2CCN(c3ncccc3Cl)CC2)cc1,Potency,[1],inactive
same,Potency,[2],inactive
CCN1CCN(Cc2ccc(NC(=O)c3ccc(C)c(Oc4ccnc5[nH]ccc45)c3)cc2C(F)(F)F)CC1,Potency,[1],inactive
same,Potency,[2],inactive
COc1ccc(-c2ccc3c(N4CCOCC4C)nc(N4CCOCC4C)nc3n2)cc1CO (stereo unspecified),Potency,[1],inactive
same,Potency,[2],inactive
C/C1=C\[C@@H](C)C[C@@H](C)[C@@H](Cc2cnco2)OC(=O)/C(C)=C/[C@@H](C)C[C@@H](C)[C@@H](Cc2cnco2)OC1=O,Potency,[1],inactive
same,Potency,[2],inactive
Cc1ccc(C(=O)Nc2ccc(CN3CCN(C)CC3)c(C(F)(F)F)c2)cc1C#Cc1cnc2[nH]ncc2c1,Potency,[1],inactive
same,Potency,[2],inactive
C=C(C)C(=O)OC1CC2(C)OC(=CC2=O)C(=C)CC2OC(=O)C(=C)C12 (stereo unspecified),Potency,[1],inactive
same,Potency,[2],inactive
COc1ccc(-c2cnc3c(-c4cccc5ncccc45)cnn3c2)cc1,Potency,[1],inactive
same,Potency,[2],inactive
C=C1C(=O)O[C@@H]2C3C(=C(C)[C@@H](O)[C@@H](OC(=O)/C(=C/C)COC(C)=O)[C@@H]12)C(=O)[C@H]1O[C@@]31C (stereo partly specified),Potency,[1],inactive
same,Potency,[2],inactive
CC[N+]1(C/C2=C/CCCCCC2)CCC(NC(=O)C2c3cc(Cl)ccc3Oc3ccc(Cl)cc32)CC1 (stereo unspecified),Potency,[1],inactive
same,Potency,[2],inactive
COc1cc2c(cc1OCCCN1CCCC1)N=C(N)C21CCC1,Potency,[1],inactive
same,Potency,[2],inactive
Cc1cc(-c2nc3cc(F)ccc3s2)ccc1NC(=O)[C@@H](N)CCCCN,Potency,[1],inactive
same,Potency,[2],inactive
CCC/C=C\C=C/CCc1cc(O)c([C@@H]2O[C@H](CO)[C@@H](O)[C@H](O)[C@H]2O)c(O)c1C(=O)OC,Potency,[1],inactive
same,Potency,[2],inactive
O=C([C@@H](Cc1cccc(C(F)(F)F)c1)NS(=O)(=O)c1cc(F)c2c(c1)CCNC2)N1CCCC1,Potency,[1],inactive
same,Potency,[2],inactive
CC(=O)O[C@H]1C[C@@](O)(C(C)C)[C@@H]2[C@@H](OC(=O)c3ccc(O)cc3)CC(C)=CC[C@@]12C,Potency,[1],inactive
same,Potency,[2],inactive
CNC(=O)[C@@H](c1ccccc1)N1CCc2cc(OC)c(OC)cc2[C@@H]1CCc1ccc(C(F)(F)F)cc1,Potency,[1],inactive
same,Potency,[2],inactive
NCC1CCN(c2nccc(-c3ccc4ccccc4c3)n2)CC1,Potency,[1],inactive
same,Potency,[2],inactive
CC1(CO)CC(O)[C@]2(C(=O)O)CCC34CC3(C=CC3[C@]5(C)C(CC[C@]34C)C(C)(CO)[C@@H](O)[C@H](O)[C@@H]5O)C2C1 (stereo partly specified),Potency,[1],inactive
same,Potency,[2],inactive
CN1CCN(c2ccc(-c3cccc(CN4CCOCC4)c3)cc2NC(=O)c2c[nH]c(=O)cc2C(F)(F)F)CC1,Potency,[1],inactive
same,Potency,[2],inactive
Cn1c(CO)c(-c2ccccc2)c2cc([N+](=O)[O-])ccc21,Potency,[1],inactive
same,Potency,[2],inactive
Cc1cc2occ(CN(C)CCN(C)Cc3cn(-c4cccc(C(F)(F)F)c4)c4ccccc34)c(=O)c2cc1C,Potency,[1],inactive
same,Potency,[2],inactive
CC[C@H]1OC(=O)[C@H](C)[C@@H](O[C@H]2C[C@@](C)(OC)[C@@H](O)[C@H](C)O2)[C@H](C)[C@@H](O[C@H]2O[C@H](C)C[C@H](N(C)C)[C@H]2O)[C@](C)(O)C[C@@H](C)C(=O)[C@H](C)[C@@H](O)[C@]1(C)O,Potency,[1],inactive
same,Potency,[2],inactive
